# Data reported in PubChem BioAssay (NCATS).
# Several values for one entry are separate records, joined by “and”; a condition that tells them apart may be missing. Equal entries are not always repeated. Results filed as inconclusive are left out. Activity calls are given as the source filed them. Unless noted, the call rests on the fitted dose curve; in most records, active means well fitted curve in the direction sought with a large enough effect; inconclusive means small, poorly fitted or top-dose-only effect, or another doubt; inactive means no such curve, though single readings can be large; an effect the other way counts as inactive or inconclusive.
# Tests used:
# [1] = molecular target: Glutathione peroxidase 1 (Homo sapiens) (UniProt P07203); assay: Primary qHTS Assay for Inhibitors of Recombinant Selenoprotein Glutathione Peroxidase 1 (GPX1) (AID 1845191); further: nearly all actives have a fitted effect of over 65% in size
# Method in brief: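 GR-coupled assay: compounds preincubated 30 min at room temperature with GPX1, then reaction started with CHP; final 10 nM GPX1, 1 mM GSH, 0.5 mM CHP, 0.5 mM NADPH, 100 nM GR, 0.01% BSA, pH 7.5 Tris buffer. NADPH fluorescence (340/450 nm) read at 0 and 15 min.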
# [2] = molecular target: Phospholipid hydroperoxide glutathione peroxidase GPX4 (Homo sapiens) (UniProt P36969); assay: Primary qHTS Assay for Inhibitors of Recombinant Selenoprotein Glutathione Peroxidase 4 (GPX4) (AID 1845192); further: potency means the concentration at half of the fitted maximal effect; nearly all actives have a fitted effect of over 65% in size
# Method in brief: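 GR-coupled assay: recombinant GPX4 preincubated 30 min with compound at room temperature; final 200 nM GPX4, 1 mM GSH, 0.5 mM cumene hydroperoxide, 0.5 mM NADPH, 100 nM GR, 0.01% BSA, pH 7.5 Tris. NADPH fluorescence (340/450 nm) read at 0 and 15 min.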
# [3] = Cell Viability - BJ (AID 421; calls by dose curve;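 further: potency means the concentration at half of the fitted maximal effect; cells exposed to compound for 40 hours at 37 °C before readout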); settings: BJ fibroblast viability, qHTS
# Method in brief: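 Normal human BJ foreskin fibroblasts, 1500/well in complete medium, treated 40 hr at 37 °C. Cellular ATP by CellTiter-Glo luminescence; normalized to DMSO and 100 uM tamoxifen, AC50 from Hill fit.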
# [4] = Cell Viability - Jurkat (AID 426;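 active means dose-dependent loss of cell ATP signal giving a full or clear fitted curve, ranked by lower potency value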; further: potency means the concentration at half of the fitted maximal effect); settings: qHTS
# Method in brief: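 Seed 5000 Jurkat E6-1 cells/well; add compound; incubate 40 hr at 37 °C; add CellTiter-Glo; wait 20 min at room temperature; read luminescence. Fit concentration-response with Hill equation for AC50.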
# [5] = Cell Viability - Hek293 (AID 427;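 active means compounds whose dose-response curve shows a full or clear partial loss of cell viability, called from curve shape rather than a numeric limit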;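 further: potency means the concentration at half of the fitted maximal effect; cells exposed to compound for 40 hours at 37 °C before reading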); settings: qHTS
# Method in brief: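 HEK293 cells in complete medium were exposed to compound for 40 hr at 37 °C, then cellular ATP was read by CellTiter-Glo luminescence. Data were normalized to DMSO (basal) and 100 uM tamoxifen (100% inhibition), and AC50 came from Hill fits.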
# [6] = Cell Viability - MRC5 (AID 434; calls by dose curve;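 further: potency means the concentration at half of the fitted maximal effect; potency reflects cytotoxicity seen as loss of intracellular ATP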); settings: MRC5 lung fibroblast viability, qHTS
# Method in brief: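 MRC5 normal human lung fibroblasts, 1500 cells/well, exposed to compound for 40 hr at 37 C. Cellular ATP was read by CellTiter-Glo luminescence; data normalized to DMSO and 100 uM tamoxifen, with AC50 from Hill fits.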
# [7] = qHTS Assay for Identification of Small Molecule Inducers of Hypoxia Response (AID 2120; active means well fitted curve in the direction sought with a large enough effect in the signal ratio, with a control signal flat, not every such curve was filed as active; the % refers to the signal ratio; further: 0% is about no effect)
# Method in brief: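 Induction of beta-lactamase reporter activity was measured in CellSensor HRE-bla ME-180 cells after 17 h compound treatment at 37 degrees C, using CCF4 substrate and the 460nm/530nm emission ratio to derive AC50 values.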
# [8] = qHTS assay for small molecule agonists of retinoid X receptor alpha signaling (AID 588544); settings: HEK293T RXRa-UAS-bla, beta-lactamase reporter, 18 h; 530 nm emission
# [9] = molecular target: Thyroid hormone receptor beta (Homo sapiens) (UniProt P10828); assay: qHTS assay for small molecule agonists of thyroid hormone receptor beta signaling (AID 588545; calls by dose curve;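 further: 0% = DMSO only and 100% = 10 nM T3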)
# Method in brief: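 TR-UAS-bla GripTite HEK 293 cells (2500/well, medium with 2% charcoal/dextran FBS) were treated in agonist mode for 18 h at 37 C, titrated. Beta-lactamase was read by CCF4 ratio after 2 h; normalized to 10 nM T3 (100%) and DMSO, Hill-fitted for EC50 and efficacy.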
# [10] = qHTS assay for small molecule antagonists of retinoid X receptor alpha signaling (AID 588546; active means well fitted inhibition curve with a large enough effect in the signal ratio, with a control signal flat, not every such curve was filed as active; the % refers to the signal ratio;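 further: cells stimulated with 9-cis-retinoic acid as agonist; on the % scale 0 is the no-effect control and ±100 the full control effect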); settings: HEK293T RXRa-UAS-bla, beta-lactamase ratio, antagonist mode; measured here: W530 green channel, cytotoxicity proxy
# Method in brief: (§1)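 Beta-lactamase reporter inhibition, read as CCF4 fluorescence ratio (ex 405, em 460/530 nm) after 2 h at RT. HEK293T UAS-bla cells, 2500/well, were stimulated with 9-cis-RA at 500 or 100 nM final alongside test compound for 18 h at 37 C.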
# [11] = molecular target: Retinoic acid receptor RXR-alpha (Homo sapiens) (UniProt P19793); assay: as above; settings: HEK293T RXRa-UAS-bla, beta-lactamase ratio, antagonist mode
# Method in brief: as §1
# [12] = qHTS assay for environmental chemicals that activate the Aryl hydrocarbon Receptor (AhR) signaling pathway (AID 651777); settings: 1A2-DRE human hepatoma cells, luciferase, 24 h; activation: stronger effect = higher value; further: % of control where 0% means no effect; nearly all actives have a fitted effect of over 15% in size
# Method in brief: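 Human hepatoma 1A2-DRE cells stably carrying a DRE/CYP1A2 promoter–luciferase reporter, 1,200 cells/well, exposed to compound 24 hr at 37 C. Luciferase read by One-Glo luminescence after 30 min at room temperature; increased signal marks AhR activation.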
# [13] = molecular target: Peroxisome proliferator-activated receptor alpha (Homo sapiens) (UniProt Q07869); assay: qHTS assay for small molecule agonists of the peroxisome proliferator-activated receptor alpha (PPARalpha) signaling pathway (AID 651778); settings: PathHunter PPARalpha complementation, chemiluminescence, 6 h; max response: stronger effect = higher value; further: % of control where 0% means no effect
# Method in brief: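 Enzyme-fragment complementation assay in which ligand-bound PPARalpha translocates and forms an active enzyme that generates chemiluminescence. Cells were plated overnight, exposed to compound for 6 hr at 37 C, and then given detection reagent for 60 min at room temperature.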
# [14] = qHTS assay for small molecule agonists of the antioxidant response element (ARE) signaling pathway measured by Nrf2-dependant transcriptional activity (AID 720636; active means well fitted curve in the direction sought with a large enough effect in the repeat runs; an effect the other way counts as inactive or inconclusive; further: % of control where 0% means no effect)
# Method in brief: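 ARE-luc HepG2 cells carrying an Nrf2-responsive luciferase reporter, in medium with 1% dialyzed FBS, exposed to compound for 16 hr at 37 C, 5% CO2. Luminescence read 30 min after ONE-Glo addition.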
# [15] = qHTS assay for small molecule agonists of the antioxidant response element (ARE) signaling pathway measured by Nrf2-dependant transcriptional activity - cell viability counter screen (AID 720653; active means well fitted curve in the direction sought with a large enough effect in the repeat runs; an effect the other way counts as inactive or inconclusive; further: on the % scale 0 is the no-effect control and ±100 the full control effect); settings: ARE-bla HepG2 viability, CellTiter-Glo ATP luminescence, 16 h; max response: stronger effect = lower value
# Method in brief: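 ARE-bla HepG2 cells treated with compounds for 16 h at 37C; this counter screen measures viability as intracellular ATP by CellTiter-Glo luminescence after 30 min at room temperature.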
# [16] = qHTS assay for cell viability of HEK293 cells (AID 743288); settings: ATP luminescence (CellTiter-Glo), 18 h; max response: stronger effect = lower value; further: on the % scale 0 is the no-effect control and ±100 the full control effect; nearly all actives have a fitted effect of over 50% in size
# Method in brief: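 HEK293 parental, 2,000 cells/well; ≥5 h pre-incubation 37 C; pintool compound addition; 18 h, 37 C; CellTiter-Glo 30 min RT; luminescence read.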
# [17] = qHTS assay for cell viability of the p53RE-bla HCT-116 cell line (AID 743292); further: on the % scale 0 is the no-effect control and ±100 the full control effect; nearly all actives have a fitted effect of over 55% in size
# Method in brief: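 CellSensor p53RE-bla HCT-116 cells (4,000/well) pre-incubated 5 h at 37 C, then exposed to compounds in DMSO for 16 h at 37 C. Viability read as ATP content by CellTiter-Glo luminescence after 30 min at room temperature.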
# [18] = molecular target: Nuclear receptor subfamily 1 group I member 2 (Rattus norvegicus) (UniProt Q9R1A7); assay: qHTS assay for small molecule activators of the rat pregnane X receptor (rPXR) signaling pathway (AID 651751; call rule not given here; further: 0% is about no effect); settings: rPXR reporter cells, luciferase (One-Glo), 24 h
# [19] = qHTS profiling for inhibitors of Plasmodium falciparum proliferation (AID 504749); further: potency means the concentration at half of the fitted maximal effect; nearly all actives have a fitted effect of over 60% in size; settings: P. falciparum in erythrocytes, SYBR Green DNA, 72 h
# Method in brief: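 Readout was DNA-dye fluorescence from lysed cultures, ex 485/em 535 nm. Parasitized red cells had grown 72 h with compound; data scaled between 0.29 uM artemisinin and DMSO wells and corrected using vehicle-only plates.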
# Chain of Retinoic acid receptor RXR-alpha (Homo sapiens) (P19793 whole entry, looked up): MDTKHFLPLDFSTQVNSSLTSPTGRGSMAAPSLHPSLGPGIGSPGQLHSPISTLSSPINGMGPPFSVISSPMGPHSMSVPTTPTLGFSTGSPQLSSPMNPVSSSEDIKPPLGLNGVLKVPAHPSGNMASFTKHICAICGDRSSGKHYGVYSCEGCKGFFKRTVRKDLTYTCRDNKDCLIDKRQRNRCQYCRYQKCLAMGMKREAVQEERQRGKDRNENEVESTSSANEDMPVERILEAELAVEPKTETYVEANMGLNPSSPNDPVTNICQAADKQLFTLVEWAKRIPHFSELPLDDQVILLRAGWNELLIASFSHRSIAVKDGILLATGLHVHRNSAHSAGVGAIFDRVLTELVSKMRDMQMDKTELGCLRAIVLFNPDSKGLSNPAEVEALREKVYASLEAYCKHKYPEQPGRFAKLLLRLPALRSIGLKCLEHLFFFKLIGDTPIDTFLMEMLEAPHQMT
# Chain of Glutathione peroxidase 1 (Homo sapiens) (P07203 whole entry, looked up): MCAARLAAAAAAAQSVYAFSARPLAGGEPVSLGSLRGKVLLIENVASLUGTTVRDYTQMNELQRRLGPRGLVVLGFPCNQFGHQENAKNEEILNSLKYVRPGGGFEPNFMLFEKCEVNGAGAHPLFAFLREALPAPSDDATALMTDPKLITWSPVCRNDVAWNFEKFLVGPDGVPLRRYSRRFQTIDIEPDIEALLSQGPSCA
# Chain of Phospholipid hydroperoxide glutathione peroxidase GPX4 (Homo sapiens) (P36969 whole entry, looked up): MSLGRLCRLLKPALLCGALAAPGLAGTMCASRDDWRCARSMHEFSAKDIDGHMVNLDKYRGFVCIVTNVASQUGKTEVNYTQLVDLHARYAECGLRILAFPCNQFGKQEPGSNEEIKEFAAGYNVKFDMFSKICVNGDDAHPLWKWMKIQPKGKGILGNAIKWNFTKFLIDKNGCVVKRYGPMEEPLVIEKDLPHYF
# Chain of Thyroid hormone receptor beta (Homo sapiens) (P10828 whole entry, looked up): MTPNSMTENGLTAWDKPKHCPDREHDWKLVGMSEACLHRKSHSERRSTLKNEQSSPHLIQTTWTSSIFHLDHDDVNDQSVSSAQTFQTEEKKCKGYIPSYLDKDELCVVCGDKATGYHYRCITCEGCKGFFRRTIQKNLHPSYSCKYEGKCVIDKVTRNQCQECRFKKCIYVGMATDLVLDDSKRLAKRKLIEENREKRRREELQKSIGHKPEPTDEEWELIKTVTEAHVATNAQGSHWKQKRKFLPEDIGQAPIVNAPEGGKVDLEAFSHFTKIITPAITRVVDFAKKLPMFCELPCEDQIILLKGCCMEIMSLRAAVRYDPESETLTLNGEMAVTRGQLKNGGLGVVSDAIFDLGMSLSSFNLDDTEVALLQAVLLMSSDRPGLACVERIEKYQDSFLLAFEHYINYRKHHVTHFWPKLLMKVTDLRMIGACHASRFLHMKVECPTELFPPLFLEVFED
# Chain of Nuclear receptor subfamily 1 group I member 2 (Rattus norvegicus) (Q9R1A7 whole entry, looked up): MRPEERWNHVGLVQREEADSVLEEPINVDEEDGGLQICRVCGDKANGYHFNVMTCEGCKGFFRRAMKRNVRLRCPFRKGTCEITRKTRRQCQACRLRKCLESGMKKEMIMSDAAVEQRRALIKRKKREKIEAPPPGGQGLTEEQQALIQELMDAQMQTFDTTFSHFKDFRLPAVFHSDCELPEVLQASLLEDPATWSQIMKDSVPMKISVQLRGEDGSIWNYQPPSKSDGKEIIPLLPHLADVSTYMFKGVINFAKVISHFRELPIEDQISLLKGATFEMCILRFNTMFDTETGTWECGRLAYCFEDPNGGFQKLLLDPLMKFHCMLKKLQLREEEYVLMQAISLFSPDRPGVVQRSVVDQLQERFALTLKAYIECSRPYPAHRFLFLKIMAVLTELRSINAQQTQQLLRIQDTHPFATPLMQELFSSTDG
# Chain of Peroxisome proliferator-activated receptor alpha (Homo sapiens) (Q07869 whole entry, looked up, the tested form may be a part): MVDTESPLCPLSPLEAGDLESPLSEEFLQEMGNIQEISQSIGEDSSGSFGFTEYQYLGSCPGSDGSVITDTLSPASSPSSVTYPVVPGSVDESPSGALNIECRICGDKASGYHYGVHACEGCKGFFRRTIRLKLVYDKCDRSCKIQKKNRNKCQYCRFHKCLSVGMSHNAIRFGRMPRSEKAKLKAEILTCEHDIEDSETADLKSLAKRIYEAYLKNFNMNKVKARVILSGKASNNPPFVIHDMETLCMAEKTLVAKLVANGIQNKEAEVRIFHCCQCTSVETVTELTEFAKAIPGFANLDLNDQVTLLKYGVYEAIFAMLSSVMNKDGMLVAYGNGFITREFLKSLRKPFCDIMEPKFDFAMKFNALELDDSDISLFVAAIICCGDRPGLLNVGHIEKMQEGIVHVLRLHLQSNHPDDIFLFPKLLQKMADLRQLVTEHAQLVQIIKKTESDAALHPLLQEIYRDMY
smiles,measurement,setting,value
Nc1nc(-c2ccc(Cl)c(Cl)c2)c(-c2ccncc2)s1,Potency,[1],inactive
CC(O)C(CO)NC(=O)C1CSSCC(NC(=O)C(N)Cc2ccccc2)C(=O)NC(Cc2ccccc2)C(=O)NC(Cc2c[nH]c3ccccc23)C(=O)NC(CCCCN)C(=O)NC(C(C)O)C(=O)N1 (configuration not stated),Potency,[2],12.6 µM (active)
Cc1ccccc1C,Potency,[3],> 92 µM (inactive)
same,Potency,[4],> 92 µM (inactive)
same,Potency,[5],> 92 µM (inactive)
same,Potency,[6],> 92 µM (inactive)
same,outcome,[7],inactive
same,max response,[8],-0.877% and 16.9%
same,outcome,[9],inactive
same,max response,[10],-1.73% and -2.63%
same,max response,[11],24.2% (inactive) and -2.36% (inactive)
same,activation,[12],1.3% (inactive) and -0.327% (inactive)
same,max response,[13],1.03% (inactive) and -0.383% (inactive)
same,Potency,[14],inactive
same,max response,[15],-17.8% (inactive) and 4.54% (inactive)
same,max response,[16],-12.4% (inactive) and -5.18% (inactive)
same,Potency,[17],inactive
same,max response,[18],-1.06% (inactive) and 4.02% (inactive)
Nc1ccc(S(=O)(=O)O)cc1,Potency,[3],> 92 µM (inactive)
same,Potency,[4],> 92 µM (inactive)
same,Potency,[5],> 92 µM (inactive)
same,Potency,[6],> 92 µM (inactive)
same,outcome,[7],inactive
same,max response,[8],8.69% and -7.04%
same,outcome,[9],inactive
same,max response,[10],-0.278%
same,max response,[11],-17.1% (inactive)
same,activation,[12],-0.977% (inactive) and -1% (inactive)
same,max response,[13],-1.01% (inactive) and -2.98% (inactive)
same,Potency,[14],inactive
same,max response,[15],0.96% (inactive) and 3.16% (inactive)
same,max response,[16],-3.43% (inactive) and 3.86% (inactive)
same,Potency,[17],inactive
same,max response,[18],-3.61% (inactive) and -1.3% (inactive)
COC(=O)CCCCC(=O)OC,Potency,[3],> 92 µM (inactive)
same,Potency,[4],> 92 µM (inactive)
same,Potency,[5],> 92 µM (inactive)
same,Potency,[6],> 92 µM (inactive)
same,outcome,[7],inactive
same,max response,[8],-8.22% and -17.2% and -16.7%
same,outcome,[9],inactive
same,max response,[10],-7.1% and -4.41% and 10.6%
same,max response,[11],-2.55% (inactive) and -9.27% (inactive) and -5.71% (inactive)
same,activation,[12],3.11% (inactive) and -1.77% (inactive) and 1.4% (inactive)
same,max response,[13],-1.36% (inactive) and -1.93% (inactive) and -0.772% (inactive)
same,Potency,[14],inactive
same,max response,[15],-2.58% (inactive) and 2.67% (inactive) and 6.18% (inactive)
same,max response,[16],-0.912% (inactive) and -4.94% (inactive) and -1.91% (inactive)
same,Potency,[17],inactive
same,max response,[18],5.4% (inactive) and -0.278% (inactive) and 0.834% (inactive)
COc1cc(/C=C/C(=O)N2CCC=CC2=O)cc(OC)c1OC,Potency,[1],inactive
Cn1nnnc1SCC1=C(C(=O)O)N2C(=O)[C@H](NC(=O)C(O)c3ccccc3)C2SC1 (some centres not stated),Potency,[2],8.91 µM (active)
NCCC[C@H](NC(=O)[C@@H]1CCCN1C(=O)[C@@H]1CSSC[C@H](N)C(=O)N[C@@H](Cc2ccc(O)cc2)C(=O)N[C@@H](Cc2ccccc2)C(=O)N[C@@H](CCC(N)=O)C(=O)N[C@@H](CC(N)=O)C(=O)N1)C(=O)NCC(N)=O,Potency,[2],25.1 µM (active)
CO[C@@H]1[C@@H](OC2OC(C)C(OC3CC(C)(O)C(OC(=O)CC(C)C)C(C)O3)C(N(C)C)C2O)[C@@H](CC=O)C[C@@H](C)C(=O)/C=C\C2O[C@H]2C[C@@H](C)OC(=O)C[C@H]1OC(C)=O (some centres not stated),Potency,[1],inactive
same,Potency,[19]; parasite line A,11.2 µM (active)
same,Potency,[19]; parasite line B,10 µM (active)
O=C(O)c1ccc(O)cc1O,Potency,[3],> 92 µM (inactive)
same,Potency,[4],> 92 µM (inactive)
same,Potency,[5],> 92 µM (inactive)
same,Potency,[6],> 92 µM (inactive)
same,outcome,[7],inactive
same,max response,[8],-5.03% and -19.7%
same,outcome,[9],inactive
same,max response,[10],-5.6%
same,max response,[11],1.87% (inactive)
same,activation,[12],0.974% (inactive) and 0.552% (inactive)
same,max response,[13],-2.85% (inactive) and -4.3% (inactive)
same,Potency,[14],inactive
same,max response,[15],4.94% (inactive) and 4% (inactive)
same,max response,[16],-11.1% (inactive) and 9.9% (inactive)
same,Potency,[17],inactive
same,max response,[18],10.9% (inactive) and 2.3% (inactive)
